Measured values taken from PubChem BioAssay (EPA / NIEHS).
The source made the active and inactive calls. The calls were made as follows: active = hit-call score of the fitted dose curve at least 0.9, where 1 is the maximum; inactive = score below 0.9.

Columns and labels:
Settings in all cases: mRNA level, 48 h; actives raise or lower the signal
[1] = read-out: MicroRNA 122 (MIR122), gene 406906; assay: LTEA_HepaRG_MIR122: Life Technologies and Expression Analysis (LTEA) Assay for MicroRNA 122 (MIR122) using HepaRG (AID 2283516); also: the transcript read is the microRNA miR-122
Outline: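 HepaRG, 48 h exposure, 8-pt half-log from 100 uM, 0.5% DMSO; TaqMan qRT-PCR; bidirectional fit vs DMSO.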

[2] = read-out: matrix metalloproteinase-10 (MMP10), MMP10 (gene 4319); assay: LTEA_HepaRG_MMP10: Life Technologies and Expression Analysis (LTEA) Assay for matrix metalloproteinase-10 (MMP10) using HepaRG (AID 2283517)
Outline: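 Differentiated HepaRG cells in serum-free induction medium exposed 48 h in duplicate to 8-point half-log series up to 100 uM in 0.5% DMSO. mRNA quantified by qRT-PCR, normalised to ACTB, GAPDH, POLR2A; bidirectional fit versus DMSO.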

MYC, MYC (gene 4609) = assay: LTEA_HepaRG_MYC: Life Technologies and Expression Analysis (LTEA) Assay for MYC using HepaRG (AID 2283518)
Outline: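 Differentiated HepaRG cells exposed 48 h in serum-free induction medium to 8 concentrations (top 100 uM, half-log steps; 0.5% DMSO), duplicate. MYC mRNA measured by Fluidigm qRT-PCR, normalized to ACTB, GAPDH, POLR2A; bidirectional fit versus DMSO.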

[3] = read-out: matrix metalloproteinase-3 (MMP3), MMP3 (gene 4314); assay: LTEA_HepaRG_MMP3: Life Technologies and Expression Analysis (LTEA) Assay for matrix metalloproteinase-3 (MMP3) using HepaRG (AID 2283519)
Outline: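 HepaRG cells (~100,000/well) in serum-free induction medium were dosed in duplicate for 48 h with an 8-point half-log series from 100 uM, 0.5% DMSO. MMP3 mRNA was quantified by Fluidigm TaqMan qRT-PCR, normalized to three housekeeping genes.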

[4] = read-out: Paternally Expressed 10 (PEG10), PEG10 (gene 23089); assay: LTEA_HepaRG_PEG10: Life Technologies and Expression Analysis (LTEA) Assay for Paternally Expressed 10 (PEG10) using HepaRG (AID 2283520);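 as to AC50: PEG10 transcript by qRT-PCR normalised to ACTB GAPDH and POLR2A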
Outline: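 Chemicals tested on HepaRG cells for 48 h, highest concentration 100 uM. PEG10 expression assessed by qRT-PCR relative to DMSO control.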

[5] = read-out: Protein phosphatase 2A (PPP2R4), PTPA (gene 5524); assay: LTEA_HepaRG_PPP2R4: Life Technologies and Expression Analysis (LTEA) Assay for Protein phosphatase 2A (PPP2R4) using HepaRG (AID 2283522)
Outline: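 Gene-expression endpoint in HepaRG hepatic cells: 48 h treatment across eight half-log concentrations up to 100 uM in 0.5% DMSO. PPP2R4 mRNA by qRT-PCR, normalized to three endogenous control genes.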

[6] = read-out: Pyruvate Dehydrogenase Kinase 4 (PDK4), PDK4 (gene 5166); assay: LTEA_HepaRG_PDK4: Life Technologies and Expression Analysis (LTEA) Assay for Pyruvate Dehydrogenase Kinase 4 (PDK4) using HepaRG (AID 2283525)
Outline: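 HepaRG cells plated 48 h, then switched to serum-free induction medium and exposed in duplicate for 48 h to 8 half-log concentrations from 100 uM in 0.5% DMSO. PDK4 mRNA measured by qRT-PCR, normalized to ACTB, GAPDH and POLR2A; bidirectional fit versus DMSO.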

[7] = read-out: NAD(P)H dehydrogenase [quinone] 1 (NQO1), NQO1 (gene 1728); assay: LTEA_HepaRG_NQO1: Life Technologies and Expression Analysis (LTEA) Assay for NAD(P)H dehydrogenase [quinone] 1 (NQO1) using HepaRG (AID 2283526)
Outline: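 Human HepaRG hepatic cells received chemicals for 48 h in serum-free induction medium with 0.5% DMSO, up to 100 uM. Expression was assessed by TaqMan qRT-PCR against housekeeping controls and fitted bidirectionally against DMSO.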

[8] = read-out: Nuclear factor erythroid 2-related factor 2 (Homo sapiens) (UniProt Q16236); assay: LTEA_HepaRG_NFE2L2: Life Technologies and Expression Analysis (LTEA) Assay for Nuclear factor erythroid 2-related factor 2 (NFE2L2) Transcription Factor using HepaRG (AID 2283527)
Outline: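 Differentiated human HepaRG cells, serum-free induction medium, exposed 48 h in duplicate to eight half-log concentrations up to 100 uM in 0.5% DMSO. NFE2L2 mRNA by Fluidigm TaqMan qRT-PCR, normalised to ACTB, GAPDH, POLR2A; bidirectional change versus DMSO.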

[9] = read-out: succinate dehydrogenase complex iron sulfur subunit B (SDHB), SDHB (gene 6390); assay: LTEA_HepaRG_SDHB: Life Technologies and Expression Analysis (LTEA) Assay for succinate dehydrogenase complex iron sulfur subunit B (SDHB) using HepaRG (AID 2283528)
Outline: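 HepaRG cells (~100,000/well, plated 48 h) exposed in duplicate for 48 h in serum-free induction medium to 8-point half-log series from 100 uM in 0.5% DMSO; mRNA by qRT-PCR normalised to ACTB, GAPDH, POLR2A; bidirectional fit versus DMSO.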

[10] = read-out: Signal transducer and activator of transcription 3 (Homo sapiens) (UniProt P40763); assay: LTEA_HepaRG_STAT3: Life Technologies and Expression Analysis (LTEA) Assay for Signal transducer and activator of transcription (STAT3) using HepaRG (AID 2283529)
Outline: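 Differentiated HepaRG cells, serum-free induction medium, dosed 48 h in duplicate, 8 half-log concentrations from 100 uM in 0.5% DMSO. STAT3 mRNA by qRT-PCR, normalised to ACTB, GAPDH, POLR2A; bidirectional fit versus DMSO.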

[11] = read-out: solute carrier (SLCO1B1), SLCO1B1 (gene 10599); assay: LTEA_HepaRG_SLCO1B1: Life Technologies and Expression Analysis (LTEA) Assay for solute carrier (SLCO1B1) using HepaRG (AID 2283530)
Outline: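 Differentiated human HepaRG cells were exposed for 48 h in serum-free induction medium to eight half-log concentrations, top 100 uM, in 0.5% DMSO. SLCO1B1 mRNA was measured by qRT-PCR, normalized to ACTB, GAPDH and POLR2A, and fitted bidirectionally against DMSO.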

[12] = read-out: sulfotransferase 2A1 (SULT2A1), SULT2A1 (gene 6822); assay: LTEA_HepaRG_SULT2A1: Life Technologies and Expression Analysis (LTEA) Assay for sulfotransferase 2A1 (SULT2A1) using HepaRG (AID 2283531)
Outline: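 HepaRG human liver cells, 48 h exposure in serum-free induction medium to 8 half-log concentrations topping at 100 µM (0.5% DMSO), duplicate wells. SULT2A1 mRNA measured by TaqMan qRT-PCR, normalized to ACTB/GAPDH/POLR2A; bidirectional fit against DMSO.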

[13] = read-out: Transforming Growth Factor (TGFA), TGFA (gene 7039); assay: LTEA_HepaRG_TGFA: Life Technologies and Expression Analysis (LTEA) Assay for Transforming Growth Factor (TGFA) using HepaRG (AID 2283532)
Outline: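 Differentiated HepaRG cells exposed 48 hours in serum-free induction medium, 0.5% DMSO vehicle, 8-point half-log series from 100 uM, in duplicate. TGFA mRNA by TaqMan qRT-PCR, normalised to ACTB, GAPDH, POLR2A; bidirectional fit versus DMSO.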

[14] = read-out: Transforming Growth Factor (TGFB1), TGFB1 (gene 7040); assay: LTEA_HepaRG_TGFB1: Life Technologies and Expression Analysis (LTEA) Assay for Transforming Growth Factor (TGFB1) Transporter using HepaRG (AID 2283533)
Outline: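 Differentiated HepaRG cells exposed 48 hr in serum-free induction medium to eight half-log concentrations up to 100 uM (0.5% DMSO), duplicate; TGFB1 mRNA by TaqMan qRT-PCR normalised to ACTB, GAPDH, POLR2A; bidirectional fit against DMSO.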

TIMP1, TIMP1 (gene 7076) = assay: LTEA_HepaRG_TIMP1: Life Technologies and Expression Analysis (LTEA) Assay for TIMP1 using HepaRG (AID 2283534);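 also: TaqMan qRT-PCR signal normalized to ACTB GAPDH and POLR2A housekeeping genes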
Outline: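 Differentiated HepaRG cells exposed 48 h in serum-free induction medium, duplicates, eight half-log concentrations from 100 uM in 0.5% DMSO. TIMP1 mRNA by qRT-PCR normalized to ACTB, GAPDH, POLR2A; bidirectional fitting against DMSO.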

[15] = read-out: Tumor necrosis factor receptor 1 (TNFRSF1A), TNFRSF1A (gene 7132); assay: LTEA_HepaRG_TNFRSF1A: Life Technologies and Expression Analysis (LTEA) Assay for Tumor necrosis factor receptor 1 (TNFRSF1A) using HepaRG (AID 2283535)
Outline: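 Differentiated HepaRG cells in serum-free induction medium, exposed 48 h in duplicate to 8 half-log concentrations up to 100 uM in 0.5% DMSO. TNFRSF1A mRNA by Fluidigm TaqMan qRT-PCR, normalized to ACTB, GAPDH, POLR2A; bidirectional fit.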

Measured: AC50

Chain of Nuclear factor erythroid 2-related factor 2 (Homo sapiens) (Q16236 whole entry, looked up): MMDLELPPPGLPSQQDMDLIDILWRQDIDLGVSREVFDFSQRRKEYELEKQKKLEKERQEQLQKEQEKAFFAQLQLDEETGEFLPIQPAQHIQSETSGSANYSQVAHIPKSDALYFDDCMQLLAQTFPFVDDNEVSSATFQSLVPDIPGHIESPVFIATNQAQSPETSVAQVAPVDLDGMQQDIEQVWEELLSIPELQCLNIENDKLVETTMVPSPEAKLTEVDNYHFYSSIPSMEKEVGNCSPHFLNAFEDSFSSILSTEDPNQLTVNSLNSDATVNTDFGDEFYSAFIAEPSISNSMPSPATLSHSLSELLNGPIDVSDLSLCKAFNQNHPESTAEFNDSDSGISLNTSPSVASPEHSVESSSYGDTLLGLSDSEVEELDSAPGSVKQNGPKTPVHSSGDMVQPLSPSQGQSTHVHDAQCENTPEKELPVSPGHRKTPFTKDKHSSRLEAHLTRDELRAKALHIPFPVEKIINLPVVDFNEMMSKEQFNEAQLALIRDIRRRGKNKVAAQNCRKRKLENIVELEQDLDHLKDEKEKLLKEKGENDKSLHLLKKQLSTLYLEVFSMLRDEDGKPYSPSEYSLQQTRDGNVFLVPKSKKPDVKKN
Chain of Signal transducer and activator of transcription 3 (Homo sapiens) (P40763 whole entry, looked up): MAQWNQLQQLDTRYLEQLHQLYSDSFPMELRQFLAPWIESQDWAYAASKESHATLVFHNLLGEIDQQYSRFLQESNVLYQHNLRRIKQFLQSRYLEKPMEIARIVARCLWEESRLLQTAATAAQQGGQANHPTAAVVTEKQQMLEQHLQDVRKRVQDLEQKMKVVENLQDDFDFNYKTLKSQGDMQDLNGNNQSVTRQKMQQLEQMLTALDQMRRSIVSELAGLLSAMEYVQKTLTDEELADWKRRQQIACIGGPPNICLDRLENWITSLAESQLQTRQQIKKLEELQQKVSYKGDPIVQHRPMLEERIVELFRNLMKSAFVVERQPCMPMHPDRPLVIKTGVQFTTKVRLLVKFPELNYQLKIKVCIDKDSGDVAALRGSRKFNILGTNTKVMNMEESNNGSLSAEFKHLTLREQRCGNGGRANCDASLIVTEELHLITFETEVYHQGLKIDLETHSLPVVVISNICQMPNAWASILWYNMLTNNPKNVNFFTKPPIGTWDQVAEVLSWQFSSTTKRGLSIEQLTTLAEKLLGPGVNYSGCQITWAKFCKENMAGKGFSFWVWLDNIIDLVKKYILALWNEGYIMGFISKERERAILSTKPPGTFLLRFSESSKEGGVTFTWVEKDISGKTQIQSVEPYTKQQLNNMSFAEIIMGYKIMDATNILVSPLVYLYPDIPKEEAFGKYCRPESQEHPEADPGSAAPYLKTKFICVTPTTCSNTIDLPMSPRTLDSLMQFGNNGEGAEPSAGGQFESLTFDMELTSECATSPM

N#Cc1ccc(N(CC(N)=O)CC(F)(F)F)cc1C(F)(F)F
active: [4] 10.5 µM
inactive: all other assays above

Cc1ccccc1[N+](=O)[O-]
inactive: all assays above

COc1ccc(O)c(C(C)(C)C)c1
not listed: [9] | [15]
inactive: all other assays above

Cc1cc2c3c(c1)C(c1ccccc1)=N[C@@H](NC(=O)c1ccncc1)C(=O)N3CC2
active: [6] 50 µM | [8] 50 µM
inactive: all other assays above

CCCCCCOC(=O)c1ccccc1C(=O)OCCCCCC
inactive: all assays above

ClC(Cl)=C(c1ccc(Cl)cc1)c1ccc(Cl)cc1
active: [12] 12 µM
not listed: [6] | [9]
inactive: all other assays above

Nn1cnnc1
inactive: all assays above

Clc1ccc(Cl)cc1
not listed: [9]
inactive: all other assays above
